30 molecules from PubChem BioAssay (EPA / NIEHS) can be followed below.

“And” between values parts separate entries of the source, which are not always exact repeats. Equal values may be shown once. Inconclusive results are not listed. The source made the active and inactive calls. How the source made its calls: active means hit-call score of the fitted dose curve at least 0.9, where 1 is the maximum; inconclusive means response in the unintended direction; inactive means score below 0.9.

Usually AC50 stands for the midpoint of the concentration-response curve, whichever way the signal moves.

The assay is described as follows: TOX21_p53_BLA_p4_viability: Viability Assessment in the Tox21 HCT-116 p53 Agonism Beta-lactamase Assay, Phase 4 (AID 2283597).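 Further: hits lower the luminescence signal meaning cytotoxicity.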 The essentials: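 Readout: ATP luminescence (CellTiter-Glo), measured 30 min after reagent addition at RT. The reagent followed a 2 h CCF4-AM incubation, and the cells had been exposed to compound for 16 h at 37C.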
With `Oc1ccc(-c2ccccc2)cc1`, the outcome was inactive.

`Nc1cccc2ccccc12`: the molecule was called inactive.

Regarding `CCCCCCCCSC(=O)Oc1cc(Cl)nnc1-c1ccccc1`, the molecule was classed as inactive.

Turning to `N#Cc1ccccn1`, the outcome was inactive.

Regarding `O=S(=O)(c1ccc(Cl)cc1)c1ccc(Cl)cc1`, the result was inactive.

Consider `CN(C)P(=O)(N(C)C)N(C)C`, for which the outcome was inactive.

With `CCOC(=O)Nc1cccc(OC(=O)Nc2ccccc2)c1`, the result was inactive.

As for `C=CC#N`, the molecule was called inactive.

With `COc1ccc(C=O)cc1`, the result was inactive.

Regarding `COP(=O)(OC)O/C(=C\Cl)c1cc(Cl)c(Cl)cc1Cl`, the call was inactive.

On to `C[C@H]1O[C@@H](O[C@H]2[C@@H](O)C[C@H](O[C@H]3[C@@H](O)C[C@H](O[C@H]4CC[C@@]5(C)[C@H](CC[C@@H]6[C@@H]5CC[C@]5(C)[C@@H](C7=CC(=O)OC7)CC[C@]65O)C4)O[C@@H]3C)O[C@@H]2C)C[C@H](O)[C@@H]1O`, for which the AC50 is 40.5 nM (active) and 66.7 nM (active).

Turning to `[O-][Cl+2]([O-])O`, the molecule was called inactive.

For the molecule `Clc1ccc(COC(Cn2ccnc2)c2ccc(Cl)cc2Cl)cc1` (stereo not given), the half-maximal activity concentration (AC50) was 70.5 µM (active) and 61.1 µM (active) and 37.6 µM (active).

Regarding `CC(C#N)CCC#N` (stereo not given), the outcome was inactive.

As to `CC(=O)OC(c1ccccc1)C(Cl)(Cl)Cl` (stereo not given), the call was inactive.

Take `CNC`: the molecule was classed as inactive.

For `CCC(=O)c1ccccc1`, the molecule was called inactive.

As to `ClC1=C(Cl)[C@]2(Cl)[C@H]3[C@H]([C@H]4C=C[C@H]3C4)[C@@]1(Cl)C2(Cl)Cl`, the molecule was classed as inactive.

On to `Clc1nc(Cl)nc(Cl)n1`, for which the call was inactive.

With `CCC(C)c1cccc(C(C)CC)c1O` (stereo not given), the molecule was called inactive.

For the molecule `CC(C)(c1ccc(OCC2CO2)cc1)c1ccc(OCC2CO2)cc1` (stereo not given), the half-maximal activity concentration (AC50) was 70.9 µM (active) and 72.2 µM (active).

Regarding `COc1cc2c(cc1OC)[C@@]13CCN4CC5=CCO[C@H]6CC(=O)N2[C@H]1[C@H]6[C@H]5C[C@H]43`, the result was inactive.

`O=[N+]([O-])c1c(Cl)c(Cl)cc(Cl)c1Cl`: the molecule was classed as inactive.

As to `COP(=O)(OC)OC`, the result was inactive.

For the molecule `CCCCOCCOC(C)=O`, the molecule was classed as inactive.

On to `CCOP(=O)(CN(CCO)CCO)OCC`, for which the molecule was classed as inactive.

With `O=C/C=C/c1ccccc1`, the call was inactive.

For `CC(C)CCCCCCOC(=O)c1ccccc1C(=O)OCCCCCCC(C)C`, the molecule was called inactive.

Take `Nc1ccc(-c2ccc(N)c(Cl)c2)cc1Cl`: the call was inactive.

Turning to `Cc1ccccc1C(=O)Nc1cccc(OC(C)C)c1`, the molecule was classed as inactive.
